# Dicer inh – inhibitors of human Dicer processing of pre-microRNA; cat-ELCCA pre-miR-21 Dicer processing, chemiluminescence; hits give high values; z-score at 25 µM; 47,000 compounds, 6% hits; AID 1347074; in the data active = z-score above about 3, passing the limit was not always enough;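 note: plate controls were vehicle for no effect and no enzyme for full effect; higher signal means more uncleaved substrate so more Dicer inhibition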
# An asterisk follows results filed as active. The full list was thinned out, with hits kept by preference.
SMILES,Dicer inh
CCSC1=C(C#N)C(=O)NC(c2ccc(OC)cc2OC)S1 (configuration not stated),0.09
COc1cc(OC)cc(C2C(C#N)=C(N)Oc3n[nH]c(C)c32)c1 (configuration not stated),-4.2
COC(=O)c1csc2c(C(F)(F)F)cc(=O)[nH]c12,0.3
CCOC(=O)C(Sc1nc2sc3c(c2c(=O)n1C)CCCC3)C(C)=O (configuration not stated),-1.6
O=C1Nc2ccccc2/C1=C/c1cnc(-c2ccccc2)[nH]1,3.3*
COc1nc(-c2ccc(Cl)cc2)ccc1-c1noc(C(C)C)n1,0.92
N#Cc1cc(NC(=O)c2ccc(F)cc2)c(=O)n2c1sc1ccccc12,0.63
C=CCn1c(=S)sc2c(=O)n(/N=C/c3ccc(Cl)cc3Cl)c(C)nc21,-1.8
CSC(/N=C/N(C)C)=N/N=C(\C)c1ccc(Cl)c(Cl)c1,-1.4
CC1(C)CC(=O)C2=C(C1)Nc1ncnn1C2c1ccc(O)cc1 (configuration not stated),0.37
Cc1ccc(C(=O)O)c2c1N[C@H](c1ccccc1Cl)C1CC=CC21 (some centres not stated),-1.8
Cc1cc(C)c2c(n1)sc1c(Sc3nccn3C)ncnc12,2.4
Cc1[nH][nH]c(=O)c1C(c1c(C)[nH][nH]c1=O)c1c[nH]c2ccccc12,-6.8
COc1ccc(-c2nnc3c4ccccc4c(C)nn23)cc1S(=O)(=O)NC1CCCCC1,2.5
CC1(C)CC(=O)C2=C(C1)Nc1ccccc1NC2c1ccc2c(c1)OCO2 (configuration not stated),-0.62
Cc1nnc(N2C(=O)C(O)=C(C(=O)c3cccs3)C2c2ccc(C(C)(C)C)cc2)s1 (configuration not stated),1.1
FC(F)(F)c1cc(N2N=NC3C4CC(C5CCCC54)C32N2CCOCC2)cc(C(F)(F)F)c1 (configuration not stated),-0.03
CCOc1cc(C2C3=C(CCCC3=O)NC3=C2C(=O)CCC3)cc(Cl)c1OC,-0.56
O=C1C2C(c3ccc(Cl)cc3)OC3(C(=O)c4ccccc4C3=O)C2C(=O)N1c1ccc(F)cc1F (configuration not stated),6.1*
OCCNC(=S)NC1CC2C=CC1C2 (configuration not stated),0.82
COc1ccc(OCc2nnc(NC(=O)Nc3ccc(F)cc3)s2)cc1,1.9
O=C(/C=C/Sc1c(Cl)cccc1Cl)c1cccc(Br)c1,0.31
CCC(NS(=O)(=O)c1ccc(F)cc1)C(=O)O (configuration not stated),1.9
CCOC(=O)C1C(c2ccc(C#N)cc2)C(C(=O)OCC)C(O)(C(F)(F)F)NC1(O)C(F)(F)F (configuration not stated),1.4
CCOC(=O)c1cncc(Br)c1,2.2
SMILES,Dicer inh
c1csc(-c2nc3c4c5c(sc4ncn3n2)CCCCC5)c1,2.5
O=C(Oc1ccc2c(c1)oc(=O)c1ccccc12)c1ccccc1,2.3
Cn1nc(C(F)(F)F)cc1OC(=O)c1ccccc1Cl,-0.32
Cc1ccc(S(=O)(=O)CCSc2n[nH]c(=O)n2-c2ccc(OCc3ccccc3)cc2)cc1,0.2
O=C1NCCCCC1NS(=O)(=O)c1ccc(-c2ccccn2)s1 (configuration not stated),-0.57
CCn1c(NCc2ccccn2)nc2ccccc21,0.67
Cc1n[nH]c(=O)nc1NCCCN(C)C,-1.4
Cc1ccc(S(=O)(=O)NNC(=S)Nc2cc(C(F)(F)F)cc(C(F)(F)F)c2)cc1,3.7*
COc1ccc(OCc2nc3ccccc3[nH]2)cc1,1.1
O=C(c1cccc2ccccc12)N1CCc2[nH]c3ccc(F)cc3c2C1,-0.03
O=C(O)Cc1csc2ccc(Cl)cc12,0.54
Cn1c(=O)c2c(nc(Cl)n2Cc2ccccc2)n(C)c1=O,-3.9
CCCC(=O)N(c1ccc2oc(=O)sc2c1)S(=O)(=O)c1ccc(F)cc1,-1.6
CCCCc1nc(SCC(=O)NC2CCCCC2)n[nH]1,0.32
O=C(O)CN1C(=O)c2cccc3cccc(c23)C1=O,3.7*
CCOC(=O)NC(=S)Nc1sc2c(c1C(=O)OCC)CCCC2,-1.4
N#Cc1c2c(c(Sc3nc4ccccc4[nH]3)n3c1nc1ccccc13)CCCC2,-1.8
Cc1cc(Cl)ccc1NC(=S)NNC(=O)c1ccccc1Cl,-1.4
COC(=O)c1ccc(N2C(=O)C3C4C=CC(CC4)C3C2=O)cc1 (configuration not stated),-0.19
COc1ccc(O)c(C2=NN3C(C2)c2ccccc2OC3c2ccncc2)c1 (configuration not stated),11*
NCCCC(=O)N1c2ccccc2Sc2ccccc21,5.5*
N/C(=N\S(=O)(=O)c1cc(Cl)sc1Cl)c1ccc(Cl)cc1,1.4
O=C(Nc1cccc2nsnc12)c1sc2cccc(F)c2c1Cl,1.7
CCOC(=O)COc1ccc2c(-c3ccccc3)cc(=O)oc2c1,1.1
Cc1cc(Br)cnc1N=CN(C)C,3*
Nc1ccc(CCc2nc3ccccc3[nH]2)cc1,6.5*
CCOc1ccc(C2CC(=O)C3=C(C2)NC(C)=C(C(=O)OCCOC)C3c2cccs2)cc1OC (configuration not stated),-1.4
O=S(=O)(Nc1ccccc1N1CCCCC1)c1ccc(C(F)(F)F)cc1,3.3*
COC(=O)/C=C1/NCC(OC(=O)c2ccc(C(C)(C)C)cc2)CNC1=O (configuration not stated),4.4*
Cc1ccc2c(c1)C(=O)C(O)(c1ccccc1)C(=O)N2 (configuration not stated),-1.3

# Source: PubChem BioAssay (Center for Chemical Genomics, University of Michigan)
